From PubChem BioAssay AID1851 (National Center for Advancing Translational Sciences (NCATS), 2009) come the findings set out here.

Each structure is given as a SMILES string. Several values for one entry are separate records, joined by “and”; a condition that tells them apart may be missing. Equal entries are not always repeated. About 2,600 (16%) of roughly 16,000 compounds were called active. Another 20% or so got no clear call; they are omitted. Calls come from the whole dose curve; as a rule, active = well fitted curve in the direction sought with a large enough effect; inconclusive = small, poorly fitted or top-dose-only effect, or effect the other way; inactive = no such curve, though single readings can be large or run the other way. A selection follows.
% is set by controls: 0 for no effect and ±100 for the full control effect.

This test deals with Cytochrome P450 2D6 (Homo sapiens) (UniProt P10635). As to the kind of experiment: Cytochrome panel assay with activity outcomes. The settings on record: recombinant CYP, pro-luciferin dealkylation, luminescence, p450-cyp2d6; series mostly up to 57.1 µM.
Sequence of Cytochrome P450 2D6 (Homo sapiens) (P10635 whole entry, looked up): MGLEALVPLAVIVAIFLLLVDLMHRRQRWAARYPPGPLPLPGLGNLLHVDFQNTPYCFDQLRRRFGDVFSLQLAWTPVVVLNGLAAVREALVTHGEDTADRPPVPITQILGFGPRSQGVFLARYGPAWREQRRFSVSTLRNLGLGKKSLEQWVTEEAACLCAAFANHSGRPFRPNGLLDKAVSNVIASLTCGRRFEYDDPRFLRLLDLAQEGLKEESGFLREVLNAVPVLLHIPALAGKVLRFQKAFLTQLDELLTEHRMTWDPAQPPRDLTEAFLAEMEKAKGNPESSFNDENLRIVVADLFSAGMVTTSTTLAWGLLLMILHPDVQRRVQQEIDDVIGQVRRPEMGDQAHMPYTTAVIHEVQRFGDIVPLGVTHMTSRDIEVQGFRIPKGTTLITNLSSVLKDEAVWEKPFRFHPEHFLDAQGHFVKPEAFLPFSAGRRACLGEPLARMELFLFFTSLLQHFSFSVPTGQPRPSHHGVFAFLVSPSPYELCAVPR
For orientation: AC50 means the midpoint of the concentration-response curve, whichever way the signal moves. Regarding `N.N.O=C(O)C1(C(=O)O)CCC1.[Pt]`, the AC50 result is “inactive”.
In the case of `COc1ccccc1N1CCN(CCCCNC(=O)c2ccc3ccccc3c2)CC1`, the AC50 was 3.16 µM (active) and 3.98 µM (active).
Still for that read-out and setting: in the case of `O=C(Nc1ccccc1Cl)c1ccccc1Cl` it was “inactive”; in that of `CN(C)CC/C=C1\c2ccccc2Sc2ccc(Cl)cc21`, 2.51 µM (active); in that of `COc1cccc(Nc2ncc3nc(-c4ccccc4)c(=O)n(C)c3n2)c1`, “inactive”.
Take `Cc1ccc2nc(-c3ccc(NC(=O)c4ccc(N)cc4)c(S(=O)(=O)O)c3)sc2c1`: the activity, negative = inhibition is 10.5% [at 11.4 µM] (inactive).
With `CC(C)NC(=O)N1CCN(c2ccncc2S(=O)(=O)N2CCOCC2)CC1`, the AC50 entry is “inactive”.
`O=C(NCc1cc(F)cc2c1OCCO2)[C@H]1C[C@@H]1[C@H](NP(=O)(c1ccccc1)c1ccccc1)c1ccccc1`: the AC50 entry was “inactive”.
Turning to `O=C1Oc2ccccc2C2(O)C3CCCCCC3C12` (stereo not drawn), the AC50 result was “inactive”.
On to `CCN(CC)S(=O)(=O)c1ccc2c3c(cccc13)C(=O)S2`, for which the AC50 was 12.6 µM (active).
`CC(=O)c1cc2c(cc1NC(=O)c1c(-c3ccccc3)noc1C)OCO2`: the AC50 entry was “inactive”.
As to `CN(C)CCn1nnnc1SCC1=C(C(=O)O)N2C(=O)[C@@H](NC(=O)Cc3csc(N)n3)[C@@H]2SC1`, the AC50 entry was “inactive”.
For the molecule `CCOC(=O)CCCNC(=O)CCCNC(=O)C(c1ccccc1)c1ccccc1`, the AC50 was 0.891 µM (active).
Consider `CCN1C(=O)[C@H]2[C@H]3[C@H](O)[C@H](O)C/C(=N/NC(=O)OCc4ccccc4)[C@H]3CC[C@@H]2C1=O`, for which the activity, negative = inhibition was 1.32% [at 11.4 µM] (inactive).
Turning to `Cc1ccc(S(=O)(=O)Oc2ccc(C3C4=C(CCCC4=O)OC4=C3C(=O)CCC4)cc2)cc1`, the AC50 was 7.94 µM (active).
In the case of `C[N+](C)(CCCOc1ccccc1)c1ccccc1`, the AC50 is 0.0158 µM (active).
The same measure, in the same setting: in the case of `CCOC(=O)c1cc(NC(=O)c2ccc(OC)cc2)c(=O)oc1-c1ccccc1` it was “inactive”.
With `CN(C)CCNS(=O)(=O)N(C)C`, the activity, negative = inhibition was 5.07% [at 11.4 µM] (inactive).
`Cn1cccc1C(=O)N1CCC2(CCN(C(=O)Nc3cccc(F)c3)CC2)CC1`: the AC50 result was “inactive”.
As for `CCn1c(Cc2ccccc2)nnc1SCC(=O)NC(C)(C)C`, the AC50 entry was “inactive”.
With `Cc1noc(C)c1-c1nccc(N2CCOCC2)n1`, the AC50 entry is “inactive”.
Take `N#CC(C#N)=NNc1ccc2cn[nH]c2c1`: the activity, negative = inhibition was -16.6% [at 11.4 µM] (inactive).
For `Cc1ccc(NC(=S)Nc2ccc(Br)cc2)cc1`, the AC50 result is “inactive”.
`O=CN1CCN(C[C@H](O)CN2CCCCC2)CC1`: the activity, negative = inhibition was 9.19% [at 11.4 µM] (inactive).
With `C/C(Cn1nc([N+](=O)[O-])cc1C)=N\NC(=O)c1ccc(O)cc1O`, the AC50 result is “inactive”.
As for `O=C(N/N=C/c1ccc2c(c1)OCO2)/C(=C/c1ccc2c(c1)OCO2)NC(=O)c1ccccc1`, the AC50 entry is “inactive”.
`CN(C)c1ccc(-c2cc(N(C)Cc3ccco3)ncn2)cc1`: the AC50 is 7.94 µM (active).
Consider `Cc1ccc(OCCCC(=O)N2CCOCC2)cc1`, for which the AC50 entry was “inactive”.
For `C/C(CC(=O)NCc1ccco1)=N\NC(=O)Cc1cccc2ccccc12`, the AC50 entry was “inactive”.
For the molecule `CC(C)=CCC/C(C)=C/CO/N=C1/C[C@@H](O)[C@@H](O)[C@@H]2[C@H]3C(=O)N(c4ccc(F)cc4F)C(=O)[C@@H]3CC[C@H]12`, the activity, negative = inhibition was 6.74% [at 11.4 µM] (inactive).
`N#Cc1c[nH]n2c(=O)c3c(nc12)CCCC3`: the AC50 entry was “inactive”.
Take `O=C(O)CCC(=O)c1ccc(Cl)cc1`: the activity, negative = inhibition is 11.7% [at 11.4 µM] (inactive).
Take `O=C(N/C(=C\c1cccnc1)C(=O)N1CCOCC1)c1cccc(Br)c1`: the AC50 result is “inactive”.
With `CCOc1ccc(OCC)c(-c2c(=O)n(OCc3ccc(C(C)(C)C)cc3)c3ccccc3[n+]2[O-])c1`, the AC50 entry is “inactive”.
In the case of `Cc1sc(NC(=O)C(C)C)c(C(=O)Nc2ccccc2)c1C`, the AC50 result is “inactive”.
On to `CO[C@H]1COC(=O)C/C=C\[C@H](C)[C@@H](NS(=O)(=O)c2ccc(C)cc2)COC(=O)CCC[C@@H]1C`, for which the activity, negative = inhibition was 8.76% [at 11.4 µM] (inactive).
The same measure, in the same setting: in the case of `CC(=O)OC[C@@H]1O[C@H](CCO/N=C\[C@@H](C)[C@H](OCc2ccccc2)C(C)C)C=C[C@@H]1OC(C)=O` it was -18.8% [at 11.4 µM] (inactive).
`O=C(N/N=C/c1ccc(Cl)cc1Cl)Nc1ccccc1`: the AC50 entry is “inactive”.
Consider `N#CCCSC(=S)[C@H]1CCCC1=N`, for which the activity, negative = inhibition was -9.64% [at 11.4 µM] (inactive).
On to `COC(=O)C1=CO[C@@H](C)[C@H]2CN3CCc4c([nH]c5ccccc45)[C@@H]3C[C@H]12`, for which the AC50 is 0.002 µM (active).
For the molecule `Cc1cccc(N(CC(=O)NC2CCCC2)C(=O)c2cc3cc4cccc(C)c4nc3s2)c1C`, the AC50 entry is “inactive”.
Turning to `CCCC[P+](CCCC)(CCCC)Cc1ccc(NC(=O)[C@@H](Cc2ccc3ccccc3c2)NC(=NC2CCCCC2)NC2CCCCC2)cc1`, the AC50 entry was “inactive”.
Consider `CC(C)NC[C@@H](O)COc1cccc2ccccc12`, for which the AC50 entry was “inactive”.
On the same count and under the same terms, in the case of `COCCCNC(=O)/C=C/c1cccc(Cl)c1` it was “inactive”; in that of `CCn1c(CC(C)C)n[nH]c1=S`, “inactive”.
Consider `O=C1CCCN1CC(CN1CCOCC1)Sc1nnnn1-c1ccccc1` (stereo not drawn), for which the AC50 result was “inactive”.
For the molecule `Cn1c(-c2ccc(Br)cc2)cnc1NCc1cccnc1`, the AC50 was 0.501 µM (active).
The same measure, in the same setting: in the case of `Cc1cccc(-c2noc(-c3cc4ccccc4oc3=O)n2)c1` it was “inactive”; in that of `COCCn1c(=O)c(-c2ccc(OC)cc2)nc2cnc(N3CCOCC3)nc21`, “inactive”; in that of `COC(=O)C(CCSC)NC(=O)c1cccc([N+](=O)[O-])c1` (stereo not drawn), “inactive”.
On the same count and under the same terms, in the case of `O=C(c1ccco1)N1CCC2(CCCN(Cc3ccccc3)C2)CC1` it was “inactive”; in that of `CC(=O)Nc1ccc(NC(=O)C/C(C)=N/NC(=O)C(=O)N2CCCC2)cc1`, “inactive”.
With `CC[C@H]1C(=O)OC[C@H]1Cc1cncn1C`, the AC50 entry was “inactive”.
Turning to `COc1cc(-c2nnc(SCC3(c4ccccc4)OCCO3)o2)cc(OC)c1OC`, the AC50 result is “inactive”.
For the molecule `N=C(N)SCCc1ccncc1`, the activity, negative = inhibition was -9.64% [at 11.4 µM] (inactive).
Take `COc1ccc(-c2c[n+]3c4n2CCCCC4=C(c2ccccc2)C3)cc1`: the AC50 was 1.78 µM (active).
On to `Cc1sc2nc(SCC(=O)C(C)(C)C)n(Cc3ccco3)c(=O)c2c1C`, for which the AC50 entry is “inactive”.
In the case of `O=[N+]([O-])c1ccc2c(c1)Cc1cc(N=Cc3ccc4c(c3)OCO4)ccc1-2`, the activity, negative = inhibition was -11.6% [at 11.4 µM] (inactive).
